Results from PubChem BioAssay AID1038 (National Center for Advancing Translational Sciences (NCATS), 2008).
Records with an inconclusive call do not appear. Activity calls are given as the source filed them. Calls follow the shape of the full dose curve.

Test: Normal 1 Cell Viability Secondary Assay for qHTS Assay for Epigenetic Modulators
Conditions: Normal 1 bronchial epithelial viability, MTS, 4 d
Excerpt: NIH Molecular Libraries Screening Centers Network [MLSCN] NIH Chemical Genomics Center [NCGC] MLSCN Grant: 1 X01 MH079860-01 Assay Provider: Elisabeth D. Martinez, University of Texas SW Medical Center NCGC Assay Overview: This secondary assay characterizes selected actives identified in the qHTS of the Locus Derepression (LDR) assay (PubChem AID 597). The LDR assay detects the derepression of a GFP reporter that is stably integrated in a region of the genome of murine c127i mammary cells that is presumably silenced. Compounds that cause derepression of the locus to express GFP are identified by enumerating GFP positive cells using a laser-scanning microplate cytometer. Selected LDR actives were assayed for killing of Normal 1, a patient-derived normal bronchial epithelial line matched to NSCLC 1, a nonsmall cell lung carcinoma line from the same patient. The Normal 1 line assays the cytoxicity of test compounds on normal lung cells. Normal 1 cell viability was measured using Cell Titer 96 AQueous One (Promega), an assay which detects the ability of metabolically active cells to reduce a tetrazolium salt substrate (MTS), into a soluble formazan product that can be measured by colorimetry.
NCGC Assay Protocol Summary Normal 1 cells were plated in 96-well flat bottom tissue culture dishes (Corning) and grown overnight at 37 C and 5% CO2, then treated with compounds, incubated 4 days, and assayed for viability using the Cell Titer 96 AQueous One kit (Promega) according to the manufacturer's protocol. Absorbance at 490 nm and 650 nm (reference) was measured by a Spectra Max (Molecular Devices). Data were normalized to the untreated control (100% viability). Each cell line was tested in one or two independent assays, each containing 4 or 8 replicates. For further details, see R.L. Johnson, W. Huang, A. Jadhav, C.P. Austin, J. Inglese, E.D. Martinez, A Quantitative High-Throughput Screen Identifies Potential Epigenetic Modulators of Gene Expression, Analytical Biochemistry (2007), doi: 10.1016/j.ab.2007.12.028

Row | Compound | Potency | outcome
1 | CC(C)C(=O)NC(c1ccco1)c1ccc2cccnc2c1O (configuration not stated) | 9 µM (active) | –
2 | CN1C(=S)SC(c2ccccc2)N(C)C1c1ccccc1 (configuration not stated) | – | inactive
3 | CC(C)C(=O)NC(c1ccco1)c1cc([N+](=O)[O-])c2cccnc2c1O (configuration not stated) | 0.8 µM (active) | –
4 | O=C(CSc1cccc2cccnc12)NCc1ccccc1 | – | inactive
5 | O=Nc1ccc(O)c2ncccc12 | 3 µM (active) | –
6 | CC(C)C(=O)NC(c1ccc(N(C)C)cc1)c1ccc2cccnc2c1O (configuration not stated) | 6 µM (active) | –
7 | CC(/C=C/C(=O)NO)=C\[C@@H](C)C(=O)c1ccc(N(C)C)cc1 | 0.2 µM (active) | –
